According to PubChem BioAssay:
Active and inactive are the calls of the source.

How the values were obtained:
[1] = system: PRMT1 (protein arginine N-methyltransferase 1); assay: PRMT1 binders on small-molecule microarrays, primary screen, biochemical, small-molecule microarray, 635 nm fluorescence (AID 1088); conditions: small-molecule microarray binding, higher = more signal;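 note: binding of Prmt1 protein to compounds spotted on small-molecule microarray slides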
[2] = yeast growth modulation, basal conditions, primary screen, YJM789 clinical isolate, OD600, 24 h (AID 1089);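 note: growth of clinical yeast isolate S. cerevisiae YJM 789 seeded 1000 cells per well; test concentration not given here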; conditions: S. cerevisiae YJM789 growth, higher = more signal, called active from +8 up or from −8 down
[3] = fission yeast growth modulation, primary screen, strain 972, OD600, 24 h, no modulator (AID 1090);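 note: basal condition with compound alone and no growth modifier present; test concentration not given here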; conditions: S. pombe 972 growth, higher = more signal, called active from +8 up or from −8 down
[4] = S. cerevisiae growth modulation with rapamycin, primary screen, strain BY4716, OD600, 96 h (AID 1091); conditions: higher = more signal, called active from +8 up or from −8 down; note: test concentration not given here
[5] = target: Torsin-1A-interacting protein 2 (Homo sapiens) (UniProt Q8NFQ8); assay: LULL1 binders on small-molecule microarray, primary screen, cell lysate, human LULL1 lysate, 635/667 nm fluorescence (AID 1092); conditions: hLULL1 lysate binding, 635 nm fluorescence, higher = more signal;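 note: probe is lysate of COS7 cells overexpressing human LULL1; score merges per-feature 667 nm fluorescence with signal-to-noise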
[6] = E. coli growth modulation, two-sided OD650, primary screen, E. coli filamentation project, strain DRC41, 24 h (AID 1093); conditions: OD650, 24 h, higher = more signal, called active from +8 up or from −8 down;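 note: MC1000 strain lacking acrAB efflux and sulA so SOS filamentation is blocked; test concentration not given here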
[7] = small-molecule microarray binders of probe aLefty2, primary screen, biochemical, biotinylated probe, 635/667 nm fluorescence (AID 1094); conditions: higher = more signal;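 note: score merges spot fluorescence near 667 nm with spot signal-to-noise ratio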
[8] = system: Noggin (protein binding on small-molecule microarray); assay: Noggin binders on small-molecule microarray, primary screen, biochemical, 635/667 nm fluorescence (AID 1095); conditions: 635 nm fluorescence, higher = more signal;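 note: score merges 667 nm feature fluorescence with signal to noise over triplicate slides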
[9] = target: Neurogenic locus notch homolog protein 3 (Homo sapiens) (UniProt Q9UM47); assay: NOTCH3 binders on small-molecule microarray, primary screen, biochemical, 635/667 nm fluorescence (AID 1096); conditions: NOTCH3 binding, 635 nm fluorescence, higher = more signal
[10] = small-molecule microarray binders of probe aEGFR, primary screen, biochemical, biotinylated probe, 635/667 nm fluorescence (AID 1097); conditions: higher = more signal;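 note: probe is a biotinylated anti-EGFR antibody binding compounds printed on slides; score combines fluorescence near 667 nm and signal to noise of each spot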

Chain of Torsin-1A-interacting protein 2 (Homo sapiens) (Q8NFQ8 whole entry, looked up): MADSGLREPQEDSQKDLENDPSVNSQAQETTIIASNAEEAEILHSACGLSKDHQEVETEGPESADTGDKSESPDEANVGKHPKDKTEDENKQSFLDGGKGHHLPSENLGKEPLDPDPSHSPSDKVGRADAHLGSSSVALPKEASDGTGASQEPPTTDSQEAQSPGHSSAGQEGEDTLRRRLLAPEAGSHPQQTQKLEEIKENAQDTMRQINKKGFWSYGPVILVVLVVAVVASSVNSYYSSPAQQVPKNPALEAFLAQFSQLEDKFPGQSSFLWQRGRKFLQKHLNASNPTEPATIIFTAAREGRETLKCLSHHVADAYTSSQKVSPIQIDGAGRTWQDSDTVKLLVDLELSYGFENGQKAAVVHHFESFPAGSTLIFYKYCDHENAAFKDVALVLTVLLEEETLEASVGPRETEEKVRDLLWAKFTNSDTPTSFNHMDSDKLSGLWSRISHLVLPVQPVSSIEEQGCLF
Chain of Neurogenic locus notch homolog protein 3 (Homo sapiens) (Q9UM47 whole entry, looked up): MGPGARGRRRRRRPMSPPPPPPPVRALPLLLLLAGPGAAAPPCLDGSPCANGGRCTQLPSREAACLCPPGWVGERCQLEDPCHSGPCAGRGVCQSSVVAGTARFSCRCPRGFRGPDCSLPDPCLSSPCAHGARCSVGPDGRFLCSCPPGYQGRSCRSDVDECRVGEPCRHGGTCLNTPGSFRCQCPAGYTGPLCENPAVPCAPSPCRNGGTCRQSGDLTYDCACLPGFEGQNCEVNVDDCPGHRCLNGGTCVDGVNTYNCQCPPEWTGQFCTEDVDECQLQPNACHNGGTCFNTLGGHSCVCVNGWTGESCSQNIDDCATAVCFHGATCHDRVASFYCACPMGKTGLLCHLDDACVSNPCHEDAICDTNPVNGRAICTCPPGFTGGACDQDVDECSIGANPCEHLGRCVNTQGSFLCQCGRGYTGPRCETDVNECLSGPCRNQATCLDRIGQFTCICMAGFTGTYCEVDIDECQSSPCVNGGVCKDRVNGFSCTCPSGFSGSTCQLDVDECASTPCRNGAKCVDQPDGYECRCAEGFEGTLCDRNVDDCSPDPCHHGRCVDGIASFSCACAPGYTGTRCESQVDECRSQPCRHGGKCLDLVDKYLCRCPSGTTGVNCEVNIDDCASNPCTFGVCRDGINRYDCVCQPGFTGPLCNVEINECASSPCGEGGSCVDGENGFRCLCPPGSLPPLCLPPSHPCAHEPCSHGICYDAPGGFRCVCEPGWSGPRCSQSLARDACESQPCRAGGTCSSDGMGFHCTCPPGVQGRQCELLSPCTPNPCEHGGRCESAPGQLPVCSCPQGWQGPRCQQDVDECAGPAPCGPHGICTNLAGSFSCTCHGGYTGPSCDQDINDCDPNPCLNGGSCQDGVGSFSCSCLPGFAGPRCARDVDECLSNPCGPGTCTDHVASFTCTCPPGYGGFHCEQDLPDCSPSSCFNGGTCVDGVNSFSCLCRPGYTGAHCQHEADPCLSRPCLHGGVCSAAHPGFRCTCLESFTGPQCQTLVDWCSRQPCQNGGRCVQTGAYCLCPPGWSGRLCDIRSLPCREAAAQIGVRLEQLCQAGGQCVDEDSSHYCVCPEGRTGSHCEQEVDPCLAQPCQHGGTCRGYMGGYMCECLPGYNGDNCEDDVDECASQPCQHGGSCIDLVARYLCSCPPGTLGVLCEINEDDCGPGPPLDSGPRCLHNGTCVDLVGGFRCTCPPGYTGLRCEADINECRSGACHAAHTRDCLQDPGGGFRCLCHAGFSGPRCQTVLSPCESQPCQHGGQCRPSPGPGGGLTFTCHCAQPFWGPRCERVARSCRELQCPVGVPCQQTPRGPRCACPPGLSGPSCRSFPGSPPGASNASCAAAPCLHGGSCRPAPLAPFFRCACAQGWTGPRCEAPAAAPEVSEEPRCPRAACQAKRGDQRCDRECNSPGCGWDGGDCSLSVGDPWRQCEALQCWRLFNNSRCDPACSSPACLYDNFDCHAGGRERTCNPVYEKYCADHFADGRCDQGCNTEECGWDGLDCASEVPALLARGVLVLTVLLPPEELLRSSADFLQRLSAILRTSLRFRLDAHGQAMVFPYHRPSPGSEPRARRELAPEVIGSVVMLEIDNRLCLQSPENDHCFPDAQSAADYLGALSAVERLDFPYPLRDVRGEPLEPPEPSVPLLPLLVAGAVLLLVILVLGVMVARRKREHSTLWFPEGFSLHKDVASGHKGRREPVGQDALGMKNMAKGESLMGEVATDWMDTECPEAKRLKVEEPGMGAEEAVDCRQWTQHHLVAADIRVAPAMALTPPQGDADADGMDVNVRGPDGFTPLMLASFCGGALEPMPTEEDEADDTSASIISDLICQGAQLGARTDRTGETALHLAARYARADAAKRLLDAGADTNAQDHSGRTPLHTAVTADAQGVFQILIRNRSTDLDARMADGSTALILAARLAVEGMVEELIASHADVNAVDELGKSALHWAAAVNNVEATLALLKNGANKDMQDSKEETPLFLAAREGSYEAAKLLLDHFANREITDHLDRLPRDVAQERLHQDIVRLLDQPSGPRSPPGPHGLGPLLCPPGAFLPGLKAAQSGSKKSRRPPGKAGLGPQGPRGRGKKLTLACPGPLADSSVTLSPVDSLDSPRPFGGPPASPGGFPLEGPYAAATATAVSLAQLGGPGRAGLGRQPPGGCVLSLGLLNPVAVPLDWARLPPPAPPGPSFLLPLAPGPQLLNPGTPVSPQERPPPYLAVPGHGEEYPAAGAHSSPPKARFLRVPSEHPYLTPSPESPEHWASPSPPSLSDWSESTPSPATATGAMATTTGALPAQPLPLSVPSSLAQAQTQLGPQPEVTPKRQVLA

Compound	composite z-score [1]	z-score [2]	z-score [3]	z-score [4]	composite z-score [5]	z-score [6]	composite z-score [7]	composite z-score [8]	composite z-score [9]	composite z-score [10]
[N-]=[N+]=NCc1ccccc1[C@@H]1OC(c2ccc(OCCCO)cc2)=N[C@]1(Cc1ccccc1N=[N+]=[N-])C(=O)NCc1ccccc1	1.55	1.1 (inactive)	1.44 (inactive)	8.41 (active)	2.45	-0.911 (inactive)	0.139	0.646	1.13	0.123
COc1ccc([Si](C)(C)[C@H]2[C@H](CCn3cc(CCO)nn3)O[C@@]3(C(=O)N(Cc4ccc(N5CCOC5=O)cc4)c4ccccc43)[C@@H]2C)cc1	1.37	1.02 (inactive)	0.928 (inactive)	4.55 (inactive)	1.31	1.01 (inactive)	-0.103	0.42	0.928	-0.212
CC(=O)NCCCC[C@@H]1NC(=O)[C@@H]2C[C@H](C(=O)NCCCCN(C)C)[C@H](c3ccc(O)cc3)N2C1=O	-0.0942	-0.442 (inactive)	0.169 (inactive)	-0.687 (inactive)	1.65	1.14 (inactive)	-0.0906	-0.126	-0.322	-0.109
O=C(CCN1CCOCC1)c1cccc(O)c1	1.3	-1.35 (inactive)	-5.52 (inactive)	-1.01 (inactive)	0.571	-2.03 (inactive)	0.197	0.645	1.07	0.234
CC(C)C(=C=CC[C@@H](O)c1ccccc1OCCO)C[C@@H](O)c1ccccn1	0.439	2.46 (inactive)	-0.18 (inactive)	-1.1 (inactive)	2.67	-0.0287 (inactive)	-0.126	0.538	0.878	-0.099
CCOC(=O)C1=C[C@@H](C(C)C)N(S(=O)(=O)c2ccc(C)cc2)[C@H]1c1ccc(C(C)C)cc1	1.25	0.129 (inactive)	2.04 (inactive)	0.612 (inactive)	3.02	-0.35 (inactive)	0.112	0.75	1.09	-0.0381
O=C1O[C@H](c2ccccc2)[C@H](c2ccccc2)N2[C@H]1[C@@H](C(=O)O)[C@]1(C(=O)Nc3ccc(C#CC4(O)CCCCCC4)cc31)[C@H]2c1ccc(OCCO)cc1	1.37	2.28 (inactive)	0.219 (inactive)	0.124 (inactive)	3.58	-0.831 (inactive)	-0.124	-0.338	0.528	-0.216
C=CC(=C)C1=CCO[C@@H]1[C@H]1CCCN1S(=O)(=O)c1ccccc1[N+](=O)[O-]	0.921	-0.358 (inactive)	0.131 (inactive)	-0.184 (inactive)	0.86	0.301 (inactive)	-0.0416	0.35	1.11	-0.115
COc1cc2c(cc1OC)CN(C(=O)[C@@H]1[C@H]3C(=O)O[C@H](c4ccccc4)[C@H](c4ccccc4)N3[C@H](c3ccccc3OCCO)[C@@]13C(=O)Nc1ccc(C#CCNC(N)=O)cc13)CC2	1.48	0.443 (inactive)	1 (inactive)	3.09 (inactive)	2.61	0.912 (inactive)	0.257	1.09	1.08	-0.0873
C=CCNC(=O)[C@@H]1[C@H]2C(=O)O[C@H](c3ccccc3)[C@H](c3ccccc3)N2[C@H](c2ccccc2OCCO)[C@@]12C(=O)Nc1ccc(C#CC3=CCCCC3)cc12	1.55	1.05 (inactive)	-3.5 (inactive)	2.87 (inactive)	2.75	1.47 (inactive)	0.058	0.983	1.11	-0.0185
CN(C)C(=O)[C@]1(CCC(=O)OC(C)(C)C)N=C(c2ccc(OCCCO)cc2)O[C@@H]1c1ccccc1N=[N+]=[N-]	1.54	1.1 (inactive)	0.626 (inactive)	0.0958 (inactive)	3.78	0.515 (inactive)	0.17	0.245	0.684	0.11
C=C(COC)/C(=C/C[C@H](OC(=O)c1ccncc1)c1cccc(OCCO)c1)c1cc(C(=O)OC)ccc1OC	1.48	0.447 (inactive)	-1.01 (inactive)	-0.429 (inactive)	1.95	0.973 (inactive)	-0.128	0.604	0.679	-0.139
Cc1ccc(S[C@]2(C(=O)NCc3ccccc3)CC(=O)N(Cc3ccccc3Cl)[C@@H]2c2ccc(CO)cc2I)cc1	1.08	-3.68 (inactive)	-3.05 (inactive)	0.103 (inactive)	1.65	-0.592 (inactive)	0.114	-1.07	-0.109	-0.168
COCCOC(=O)N1C(=O)[C@@]2(c3ccccc31)[C@H](c1ccc(O)cc1)N1[C@H](c3ccccc3)[C@H](c3ccccc3)OC(=O)[C@H]1[C@@H]2C(=O)N1CCc2cc(OC)c(OC)cc2C1	1.54	-1.36 (inactive)	0.201 (inactive)	1.3 (inactive)	1.17	-0.121 (inactive)	0.0191	1.04	1.06	0.101
CN(C)CCCCCCNC(=O)[C@H]1C[C@H]2C(=O)N[C@@H](CCCCN)C(=O)N2[C@H]1c1ccc(O)cc1	1.54	-0.329 (inactive)	-2.88 (inactive)	-0.02 (inactive)	4.58	-0.151 (inactive)	1.76	2.02	1	1.15
COC(=O)C[C@@H]1C[C@H](C)[C@]2(O1)C(=O)N(Cc1ccccc1)c1ccc(NC(C)=O)cc12	-0.509	0.498 (inactive)	-1.1 (inactive)	0.134 (inactive)	0.053	0.827 (inactive)	-0.166	0.571	0.107	-0.111
CCOC(=O)C[C@H]1[C@H](OC(=O)c2ccc(-c3ccccc3)cc2)[C@@H](NC(=O)c2ccc3ccccc3c2)c2cc(OCCCO)ccc2N1C(=O)Cc1ccc(OC)cc1	0.265	-1.32 (inactive)	0.636 (inactive)	-0.115 (inactive)	0.948	0.0672 (inactive)	-0.124	-0.205	-0.209	-0.128
CC(C)NC(=O)[C@@H]1c2ccccc2C(=O)N(Cc2ccccc2Cl)[C@H]1c1ccc(CO)cc1	1.4	0.759 (inactive)	0.247 (inactive)	0.173 (inactive)	1.8	1.19 (inactive)	-0.053	-0.384	0.143	-0.287
COCCOC(=O)N1C(=O)[C@@]2(c3cc(C#CC4=CCCCC4)ccc31)[C@H](C(=O)NC[C@H](O)c1ccccc1)[C@H]1C(=O)O[C@H](c3ccccc3)[C@H](c3ccccc3)N1[C@@H]2c1ccc(O)cc1	1.54	1 (inactive)	0.0198 (inactive)	1.83 (inactive)	2.08	2.13 (inactive)	0.0723	0.829	1.06	0.0937
C=C[C@@H](COC(C)=O)N(Cc1ccccc1[N+](=O)[O-])S(=O)(=O)c1ccc(Br)cc1	0.61	-3.84 (inactive)	-2.76 (inactive)	-0.748 (inactive)	1.43	1.91 (inactive)	-0.297	1.1	0.945	0.212
COC(=O)c1c(CC[C@@H](CO)NC(=O)N[C@@H](Cc2ccccc2)Cn2cc(C3(O)CCCCC3)nn2)oc(C(C)=O)c1C(=O)OC	1.55	-2.65 (inactive)	-1.81 (inactive)	-0.415 (inactive)	1.38	1.31 (inactive)	-0.0441	1.09	1.12	0.0117
O=C1OCCC/C=C\[C@H]2OC34C=CCN(Cn5nnc6ccccc65)C(=O)[C@H]3N(CCCCCO)C(=O)[C@@H]4C12 (stereo not given in full)	-1.29	-0.401 (inactive)	-0.745 (inactive)	-1.83 (inactive)	1.04	0.498 (inactive)	-0.114	-0.808	-0.0037	-0.174
C=CC[C@@]1(C(=O)N2CCOCC2)N=C(c2ccc(OCCCO)cc2)O[C@@H]1c1ccccc1N=[N+]=[N-]	1.54	-1.27 (inactive)	-1.02 (inactive)	0.811 (inactive)	3.41	0.639 (inactive)	0.362	0.998	1.13	0.353
COc1c(C)cc(-c2cc3c(c(-c4ccc(Oc5ccccc5)cc4)n2)[Si](C(C)C)(C(C)C)OC3)cc1C	-0.871	1.09 (inactive)	0.818 (inactive)	2.03 (inactive)	0.0255	-1.38 (inactive)	-0.0528	0.104	-0.386	-0.0947
C=C[C@H](C)[C@@H](O)c1ccc(O)c2ccccc12	-0.169	-0.968 (inactive)	-13.3 (active)	4.25 (inactive)	0.853	0.149 (inactive)	-0.254	-0.0597	-0.0004	-0.322
CCCN1C(=O)[C@]2(COC(c3ccc(OCCCO)cc3)=N2)Cc2ccccc21	1.18	-0.102 (inactive)	-2.37 (inactive)	-1.35 (inactive)	2.88	0.525 (inactive)	0.303	0.134	0.112	-0.0774
CCOC(=O)C[C@H]1[C@H](OC(=O)c2ccccc2-c2ccccc2)[C@@H](NC(=O)c2ccc3ccccc3c2)c2cc(OCCCO)ccc2N1C(=O)c1ccc2ccccc2n1	0.389	0.47 (inactive)	0.623 (inactive)	0.136 (inactive)	0.998	-0.263 (inactive)	-0.102	0.526	0.818	-0.111
O=c1cccc(CCc2ccccc2)o1	1.08	-0.951 (inactive)	-2.06 (inactive)	0.102 (inactive)	1.8	-0.97 (inactive)	-0.117	0.491	0.621	-0.171
CC(C)N1CC=CC23O[C@@H]4C=CCOC(=O)[C@@H]4[C@H]2C(=O)N(CCO)[C@@H]3C1=O (stereo not given in full)	0.53	1.14 (inactive)	0.24 (inactive)	-0.938 (inactive)	3.37	0.73 (inactive)	-0.328	-0.431	0.173	-0.287
